Reference: PubChem BioAssay
Activity calls are given as the source filed them. Unless noted, no rule for the calls is given here.

Assays:
[1] = compound effects on lung adenocarcinoma cell viability – A549, calcein-AM fluorescence, 48 h, basal, profiling panel (AID 1162); settings: higher = more signal; also: test concentration not given here
[2] = compound effects on differentiated 3T3-L1 adipocyte viability – cell-based, 3T3-L1 adipocytes, calcein-AM fluorescence, 48 h, basal, profiling panel (AID 1163); settings: 3T3-L1 adipocytes viability, higher = more signal; also: test concentration not given here
[3] = compound effects on hepatocellular carcinoma cell viability – HepG2, calcein-AM fluorescence, 48 h, basal, profiling panel (AID 1164); settings: higher = more signal; also: test concentration not given here
[4] = compound effects on multiple myeloma cell viability – MM1S, calcein-AM fluorescence, 48 h, basal, profiling panel (AID 1165); settings: higher = more signal;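 also: viability of MM1S multiple myeloma cells under basal unstimulated conditions; test concentration not given here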
[5] = calcein-AM signal in unstimulated myeloma cells – cell-based, calcein-AM fluorescence, 48 h, PK04 Diversity Set, profiling panel (AID 1166); settings: RPMI8226 myeloma viability, higher = more signal;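 also: cells grown under basal conditions without added stimulus; test concentration not given here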
[6] = JC-1 mitochondrial signal, unstimulated HepG2 cells – cell-based, JC-1 fluorescence, 24 h, 100 nL compound, profiling panel (AID 1167); settings: HepG2 mitochondrial potential, higher = more signal; also: test concentration not given here
[7] = JC-1 mitochondrial signal, unstimulated adipocytes – cell-based, JC-1 fluorescence, 3T3-L1 adipocytes, 24 h, 100 nL compound, profiling panel (AID 1168); settings: JC-1 mitochondrial fluorescence, higher = more signal, called active from +8 up or from −8 down; also: test concentration not given here
[8] = JC-1 mitochondrial signal, unstimulated myeloma cells – cell-based, JC-1 fluorescence, RPMI8226, 24 h, 100 nL compound, profiling panel (AID 1169); settings: JC-1 mitochondrial potential fluorescence, higher = more signal; also: test concentration not given here
[9] = JC-1 mitochondrial signal, unstimulated MM1S myeloma – cell-based, JC-1 fluorescence, 24 h, 100 nL compound, profiling panel (AID 1170); settings: MM1S mitochondrial potential, higher = more signal; also: test concentration not given here
[10] = resazurin metabolic signal in A549 cells – cell-based, resazurin fluorescence, 24 h, PK04 Diversity Set, profiling panel (AID 1171); settings: A549 viability, higher = more signal, called active from +8 up or from −8 down; also: test concentration not given here
[11] = resazurin metabolic signal in HepG2 cells – cell-based, resazurin fluorescence, 24 h, PK04 Diversity Set, profiling panel (AID 1172); settings: HepG2 viability, higher = more signal; also: test concentration not given here
[12] = budding yeast growth changes without added modifier – OD600, strain BY4716, 24 h, basal condition, primary screen (AID 1173); settings: S. cerevisiae BY4716 growth, OD600, 24 h; higher = more signal, called active from +8 up or from −8 down
[13] = viability profiling in MM1S myeloma cells – cell-based, resazurin fluorescence, basal, 24 h, PK04 Diversity Set, profiling panel (AID 1174); settings: higher = more signal, called active from +8 up or from −8 down; also: test concentration not given here
[14] = target: Dihydroorotate dehydrogenase (quinone), mitochondrial (Plasmodium falciparum (isolate 3D7)) (UniProt Q08210); assay: inhibition of P. falciparum DHODH – biochemical, C-terminal His tag, absorbance 600 nm, primary screen (AID 1175); settings: PfDHODH enzyme, DCIP absorbance 600 nm; higher = more signal, called active from +8 up or from −8 down;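 also: recombinant parasite enzyme with a five histidine tag at its C terminus; test concentration not given here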
Dihydroorotate dehydrogenase (quinone), mitochondrial (Plasmodium falciparum (isolate 3D7)), sequence (Q08210 whole entry, looked up): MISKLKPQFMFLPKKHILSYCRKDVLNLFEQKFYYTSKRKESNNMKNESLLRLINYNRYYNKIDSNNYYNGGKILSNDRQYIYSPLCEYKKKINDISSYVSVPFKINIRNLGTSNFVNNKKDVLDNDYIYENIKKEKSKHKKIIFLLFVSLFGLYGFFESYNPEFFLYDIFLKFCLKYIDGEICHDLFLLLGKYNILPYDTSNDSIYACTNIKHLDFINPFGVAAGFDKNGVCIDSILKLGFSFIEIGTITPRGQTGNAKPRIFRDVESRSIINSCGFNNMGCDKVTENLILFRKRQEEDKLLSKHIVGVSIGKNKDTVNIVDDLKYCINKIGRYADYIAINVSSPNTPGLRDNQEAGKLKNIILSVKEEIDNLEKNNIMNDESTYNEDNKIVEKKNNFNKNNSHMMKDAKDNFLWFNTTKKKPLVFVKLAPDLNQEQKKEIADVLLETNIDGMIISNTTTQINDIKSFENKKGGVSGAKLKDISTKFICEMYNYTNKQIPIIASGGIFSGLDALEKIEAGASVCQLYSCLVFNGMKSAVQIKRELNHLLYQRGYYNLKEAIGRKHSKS

[15] = inhibition of PAO1 biofilm formation – strain PAO1, LB-PBS medium, absorbance 600 nm, primary screen (AID 1176); also: test concentration not given here; settings: P. aeruginosa PAO1 growth/biofilm, A600, 12 h; higher = more signal
[16] = growth modulation of vineyard yeast isolate – strain RM11-1a, OD600, basal, 24 h, primary screen (AID 1177);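 also: cultures grown under basal conditions with no added stressor; test concentration not given here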; settings: S. cerevisiae RM11-1a growth, OD600, 24 h; higher = more signal, called active from +8 up or from −8 down
[17] = growth of efflux-deficient E. coli DRC39 – strain DRC39, OD650, 24 h, E. coli filamentation inducers, primary screen (AID 1178);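 also: growth measured as culture turbidity by optical density at 650 nm; test concentration not given here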; settings: E. coli DRC39 acrAB, higher = more signal, called active from +8 up or from −8 down
[18] = growth of efflux-deficient E. coli DRC39 – strain DRC39, OD650, 48 h, E. coli filamentation inducers, primary screen (AID 1179);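 also: screen aims at cell division blockers that make cells filament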; settings: E. coli DRC39 delta-acrAB growth, higher = more signal, called active from +8 up or from −8 down
[19] = viability profiling in RPMI8226 myeloma cells – cell-based, resazurin fluorescence, basal, 24 h, PK04 Diversity Set, profiling panel (AID 1180); settings: higher = more signal;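 also: RPMI8826 multiple myeloma cell line at 5000 cells per well; test concentration not given here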
[20] = target: E3 ubiquitin-protein ligase XIAP (Homo sapiens) (UniProt P98170); assay: small molecules binding XIAP protein – biophysical, small-molecule microarray, fluorescence 635 nm, primary screen (AID 1181); settings: higher = more signal;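 also: score merges 667 nm emission and signal to noise over triplicate slides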
E3 ubiquitin-protein ligase XIAP (Homo sapiens), sequence (P98170 whole entry, looked up): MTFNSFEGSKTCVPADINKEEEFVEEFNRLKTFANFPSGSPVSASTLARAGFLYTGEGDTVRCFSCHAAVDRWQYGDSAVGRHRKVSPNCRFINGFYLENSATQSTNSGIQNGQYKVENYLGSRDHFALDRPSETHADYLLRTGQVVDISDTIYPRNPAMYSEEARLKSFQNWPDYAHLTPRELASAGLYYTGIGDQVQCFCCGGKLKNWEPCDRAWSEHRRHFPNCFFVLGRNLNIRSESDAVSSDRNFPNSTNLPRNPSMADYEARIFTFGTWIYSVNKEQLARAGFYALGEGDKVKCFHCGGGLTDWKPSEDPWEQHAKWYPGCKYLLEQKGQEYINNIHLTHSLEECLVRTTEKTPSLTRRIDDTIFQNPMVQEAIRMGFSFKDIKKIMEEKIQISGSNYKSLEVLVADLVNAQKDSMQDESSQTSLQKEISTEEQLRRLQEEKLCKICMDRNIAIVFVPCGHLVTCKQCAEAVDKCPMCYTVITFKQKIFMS

Structure (SMILES)	z-score [1]	z-score [2]	z-score [3]	z-score [4]	z-score [5]	z-score [6]	z-score [7]	z-score [8]	z-score [9]	z-score [10]	z-score [11]	z-score [12]	z-score [13]	composite z-score [14]	z-score [15]	z-score [16]	z-score [17]	z-score [18]	z-score [19]	composite z-score [20]
COc1ccc([Si](C)(C)[C@@H]2[C@@H](CC(=O)N3Cc4ccccc4C[C@H]3CO)O[C@]3(C(=O)N(Cc4cccc(N5CCCCC5=O)c4)c4ccccc43)[C@H]2C)cc1	-0.824	1.85	-1.27	-1.55	-3.36	-0.157	0.472 (inactive)	-0.901	-0.398	-2.68 (inactive)	-1.16	0.0062 (inactive)	-3.09 (inactive)	-1.02 (inactive)	0.331 (inactive)	1.98 (inactive)	-0.453 (inactive)	-0.878 (inactive)	-2.15	-0.148
O=C1O[C@@H](c2ccccc2)[C@@H](c2ccccc2)N2[C@@H](c3ccc(O)cc3)[C@]3(C(=O)Nc4ccc(C#CC5=CCCCC5)cc43)[C@@H](C(=O)Nc3nc4ccccc4s3)[C@H]12	0.583	-0.0897	1.46	-0.575	-1.81	-2.6	0.03 (inactive)	-0.745	-1.02	-0.361 (inactive)	0.235	-0.826 (inactive)	-0.139 (inactive)	-0.504 (inactive)	2.14 (inactive)	0.137 (inactive)	0.591 (inactive)	0.986 (inactive)	-0.595	-0.0925
C=CCC(OC(C)=O)[C@@H]1[C@@H](N(Cc2cccc3ccccc23)C(=O)c2ccc(C)cc2)c2cc(OCCCO)ccc2N1C(=O)c1ccc2ccccc2c1 (stereo not given in full)	0.93	1.08	2.15	0.577	0.12	2.37	0.658 (inactive)	0.102	-0.796	0.912 (inactive)	0.924	-0.0786 (inactive)	1.27 (inactive)	-1.86 (inactive)	0.101 (inactive)	-1.7 (inactive)	1.24 (inactive)	1.8 (inactive)	1.04	-0.152
O=C1OCCC=C[C@H]2OC34C=CCN(Cn5nnc6ccccc65)C(=O)[C@H]3N(CCCCCO)C(=O)[C@@H]4C12 (stereo not given in full)	-0.0295	0.43	0.293	1.75	0.723	0.742	0.117 (inactive)	0.0919	-1.19	-0.605 (inactive)	-0.444	0.994 (inactive)	0.241 (inactive)	-0.951 (inactive)	-0.0432 (inactive)	0.137 (inactive)	0.672 (inactive)	0.774 (inactive)	0.618	-0.0943
COCCCNC(=O)[C@]1(Cc2ccccc2CN=[N+]=[N-])N=C(c2ccc(OCCCO)cc2)O[C@@H]1c1ccccc1CN=[N+]=[N-]	-0.386	0.0035	-0.918	-2.79	-4.22	1.31	-0.907 (inactive)	-1.18	-1.73	-0.241 (inactive)	-0.504	0.409 (inactive)	-2.2 (inactive)	0.502 (inactive)	1.29 (inactive)	-0.605 (inactive)	0.445 (inactive)	0.0972 (inactive)	-2.03	0.0427
COC(=O)[C@@]1(Cc2ccc(OC)cc2)[C@H]2c3cc(C(=O)N4CCCC4)n(CCF)c3C[C@H]2CN1C(=O)c1ccccc1	-1.41	1.71	-0.336	0.0026	-1.05	3.33	-1.65 (inactive)	-0.178	-0.0401	-1.55 (inactive)	-0.952	1.1 (inactive)	-2.21 (inactive)	0.0648 (inactive)	1.06 (inactive)	0.977 (inactive)	-1.52 (inactive)	-1.09 (inactive)	-1.72	-0.0471
C=C(COC)C(=O)CC[C@H](OC(=O)c1ccccc1-c1ccccc1C(=O)O)c1ccc(OCCO)cc1	-0.127	1.06	-0.626	-1.85	-0.385	-0.271	-0.328 (inactive)	-0.463	0.463	-0.276 (inactive)	-0.381	0.142 (inactive)	-0.288 (inactive)	-0.575 (inactive)	1.3 (inactive)	-0.386 (inactive)	-0.752 (inactive)	-0.561 (inactive)	-0.7	0.0223
COCCCNC(=O)[C@]1(Cc2ccccc2)N=C(c2ccc(OCCCO)cc2)O[C@@H]1c1ccccc1N=[N+]=[N-]	-1.8	1.77	-1.47	-1.78	-4.29	1.29	0.235 (inactive)	-1.1	-1.73	-1.09 (inactive)	0.0754	-1.75 (inactive)	-2.61 (inactive)	0.828 (inactive)	-0.674 (inactive)	-0.355 (inactive)	1.27 (inactive)	0.642 (inactive)	-2.73	-0.02
COc1ccccc1CN1C(=O)c2ccccc2[C@@]2(Cc3ccccc3N(C3CC3)C2=O)[C@@H]1c1ccc(CO)cc1	0.0264	0.358	0.43	-1.6	-0.96	-0.774	-0.607 (inactive)	0.213	0.361	0.375 (inactive)	0.409	0.162 (inactive)	-0.319 (inactive)	-6.76 (inactive)	-0.255 (inactive)	-0.522 (inactive)	-0.473 (inactive)	-0.694 (inactive)	-0.343	-0.232
COC(=O)[C@@]1(Cc2ccc(F)cc2)[C@H]2c3cc(C(=O)N(C)C)n(Cc4ccc(C)c(F)c4F)c3C[C@H]2CN1C(=O)c1ccccc1	0.674	-0.609	1.03	-0.144	0.299	3.29	0.157 (inactive)	0.299	-0.605	0.0638 (inactive)	0.245	0.534 (inactive)	-0.231 (inactive)	0.059 (inactive)	-0.0298 (inactive)	0.671 (inactive)	0.171 (inactive)	0.265 (inactive)	-0.455	-0.102
CN1C(=O)C2C=CC(C(O)C3CCCCC3)N(N(c3ccccc3)c3ccccc3)C2C1=O (stereo not given)	-0.42	-0.88	0.149	0.241	-0.758	-0.954	-1.2 (inactive)	-0.361	-0.365	-0.361 (inactive)	-0.11	0.495 (inactive)	-1.54 (inactive)	-0.15 (inactive)	0.571 (inactive)	0.0139 (inactive)	-0.881 (inactive)	-0.121 (inactive)	-1.54	0.264
COc1ccc(C#Cc2ccc3c(c2)[C@]2(C(=O)N3)[C@H](C(=O)O)[C@H]3C(=O)O[C@H](c4ccccc4)[C@H](c4ccccc4)N3[C@@H]2c2ccc(OCCO)cc2)cc1	0.614	0.971	1.27	-2.45	-4.03	-4.14	-4.58 (inactive)	-1.23	-1.27	0.982 (inactive)	-0.182	0.773 (inactive)	0.586 (inactive)	-15.6 (active)	3.6 (inactive)	2.51 (inactive)	0.851 (inactive)	0.377 (inactive)	0.431	0.0811
C[C@H]1NC(=O)C([C@@H](C)OCc2ccccc2)NC(=O)[C@@]23C(=O)N[C@@H](Cc4ccccc4)C2[C@H](C)[C@@]2(C)O[C@H]2C3/C=C/CC/C=C/CNC1=O (stereo not given in full)	0.33	0.221	0.456	-0.728	-1.2	2.67	0.434 (inactive)	0.452	1.84	-0.757 (inactive)	-1.3	-0.782 (inactive)	0.737 (inactive)	0.855 (inactive)	-0.766 (inactive)	0.604 (inactive)	1.36 (inactive)	0.336 (inactive)	0.189	0.13
CCOC(=O)C1=CC[C@@H](c2cccc(Br)c2)N(S(=O)(=O)c2ccc(C)cc2)[C@H]1c1ccc([N+](=O)[O-])cc1	-0.699	-0.349	-0.203	-1.07	-1.24	1.45	0.097 (inactive)	-0.841	-1.57	0.851 (inactive)	0.157	0.25 (inactive)	-0.343 (inactive)	-1.26 (inactive)	0.449 (inactive)	-0.403 (inactive)	-0.837 (inactive)	-0.0589 (inactive)	-1.14	-0.27
COC(=O)[C@@]1(Cc2ccc(F)cc2)[C@H]2c3cc(C(=O)N4CCCC4)n(Cc4ccccc4)c3C[C@H]2CN1C(=O)c1ccccc1	-0.858	-0.273	-0.579	-2.1	-4.11	0.49	-0.76 (inactive)	-0.104	-0.759	0.0314 (inactive)	0.155	1.38 (inactive)	-0.874 (inactive)	0.335 (inactive)	-0.526 (inactive)	0.669 (inactive)	0.392 (inactive)	-0.406 (inactive)	-0.922	-0.146
C=C(CCCC)/C(=C/C[C@@H](OC(=O)c1ccncc1)c1ccccc1OCCO)c1cc(C(=O)OC)ccc1OC	0.0198	0.725	0.949	-3.26	-3.93	2.84	-0.188 (inactive)	-0.497	-1.14	0.17 (inactive)	-0.16	0.0793 (inactive)	-1.38 (inactive)	-0.455 (inactive)	0.506 (inactive)	0.111 (inactive)	0.275 (inactive)	0.223 (inactive)	-0.94	0.057
C=CCC(OC(C)=O)[C@@H]1[C@@H](N(Cc2cc3ccccc3o2)C(=O)Cc2ccc(OC)cc2)c2cc(OCCCO)ccc2N1C(=O)c1ccc(-c2ccccc2)cc1 (stereo not given in full)	0.328	1.05	0.228	-0.841	-1.82	3.42	0.182 (inactive)	-0.392	0.415	-0.451 (inactive)	-0.877	-0.464 (inactive)	1.05 (inactive)	0.849 (inactive)	-0.558 (inactive)	0.275 (inactive)	0.66 (inactive)	0.16 (inactive)	0.337	-0.0575
